Assay outcomes (PubChem BioAssay)
An excerpt weighted towards active compounds, which were near 8% of everything screened.
KB-V1 MDR tox – kills drug-selected multidrug resistant KB-V1 cells | KB-V1 MDR cells viability, CellTiter-Glo, 72 h | Potency, µM (titrated, usually from 46.1 µM), hits mostly cytotoxic | 3.4% of 400,000 active; also: % is scaled to controls: 0 for no effect and ±100 for the full control effect; nearly all actives have a fitted effect of over 60% in size
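In this primary screen, KB-V1 cells overexpressing P-gp are incubated with library compounds (lowest to highest concentration) for 72 h at 37 degrees C before a luminescent ATP viability read.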
MCF10A rereplic – induces DNA re-replication in MCF 10a normal breast cells; AID 624296; Potency, µM (series often up to 46.1 µM), without a hit: top-dose activity, positive = re-replication, most hits filed as activators; 2.9% of 350,000 active; MCF 10A DNA re-replication, Hoechst nuclear intensity, 48 h; also: % of control where 0% means no effect; nearly all actives have a fitted effect of over 50% in size
HT1080NT lethal – kills 2HG-producing HT-1080-NT fibrosarcoma cells | HT-1080-NT fibrosarcoma viability, CellTiter-Glo ATP luminescence, 48 h | Potency, µM (highest dose often 46.1 µM), for inactives: at the highest dose activity, negative = less viability, usual class: cytotoxic | 1.6% of 360,000 active | AID 686970;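 also: NT is the 2HG producing partner of a matched IDH1 knockdown line; 0% = DMSO-treated cells and -100% = media-only wells without cells; nearly all actives have a fitted effect of over 55% in size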
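Read-out is CellTiter-Glo luminescence after 10 minutes at room temperature, following 48 hours' compound treatment of HT-1080-NT cells (750 cells/well, RPMI, 5% FBS, 37 degrees C).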
HT1080 IDH1KD tx – HT-1080 IDH1 knockdown cell toxicity (counter line); HT-1080 IDH1 knockdown viability, ATP luminescence, 48 h; 2% of 360,000 active; AID 686971; Potency, µM (series often up to 46.1 µM), for inactives: at the highest dose activity, negative = toxicity, most hits filed as cytotoxic;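 also: 0% = DMSO wells and -100% = cell-free medium wells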
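IDH1KD HT-1080 cells, 750/well, RPMI + 5% FBS; compound pinned after 2 h settling; 48 h, 37 °C; CellTiter-Glo luminescence; % activity normalised to DMSO and no-cell wells; curves fitted, classed by r2 and efficacy.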
SW480 rerep – induces DNA re-replication in SW480 colon adenocarcinoma cells. SW480 DNA re-replication, Hoechst DNA content imaging, 48 h. Potency, µM (doses to about 46.1 µM), without a hit: top-dose re-replication activation, hits mostly activators. 1.8% of 340,000 active. AID 624297; also: % of control where 0% means no effect; nearly all actives have a fitted effect of over 55% in size
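Readout is total intensity of Hoechst-stained nuclei, excited at 405 nm and collected at 500-530 nm. Compound treatment lasted 48 hr at 37 C in 5% CO2 before staining.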
KB-3-1 tox – KB-3-1 parental cell cytotoxicity; Potency, µM (doses to about 46.1 µM), most hits filed as cytotoxic; AID 1347075; KB-3-1 viability, CellTiter-Glo ATP luminescence, 72 h; 1.4% of 400,000 active; also: % is scaled to controls: 0 for no effect and ±100 for the full control effect; nearly all actives have a fitted effect of over 60% in size
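KB-3-1 parental drug-naive adenocarcinoma cells in DMEM/10% FBS, incubated 72 h at 37 C with pin-transferred compounds across a concentration series. Viability by CellTiter-Glo luminescence; concentration-response curves fitted after normalization.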
The depositor's hits bear a star; i = inactive; ? = inconclusive; . = not tested or not shown; [ ] = another dose, or the depositor's remark. Calls follow the shape of the dose curve; as a rule, active = well fitted curve in the direction sought with a large enough effect; inconclusive = small, poorly fitted or top-dose-only effect, or another doubt; inactive = no such curve, though single readings can be large; an effect the other way counts as inactive or inconclusive. Potency is read from the fitted curve at half-maximal effect.

SMILES	KB-V1 MDR tox	MCF10A rereplic	HT1080NT lethal	HT1080 IDH1KD tx	SW480 rerep	KB-3-1 tox
Cc1[nH]n(-c2ccccc2)c(=O)c1C(c1ccc([N+](=O)[O-])cc1)c1c(C)[nH]n(-c2ccccc2)c1=O	i	23µM*	0%	5%	-11%	?
CCC(=NCC1CCCO1)c1c(O)n(Cc2ccccc2)c(=O)[nH]c1=O (centres undefined)	4.1µM*	2%	7%	7%	1%	i
COc1ccccc1-n1c(/C=C/c2ccccc2)nc2ccccc2c1=O	i	.	.	.	.	i
COc1cc2c(c(OC)c1OC)-c1ccc(O)c(=O)cc1[C@@H](N)CC2	i	-1%	?	?	6%	i
COc1ccc(-c2nc(CSCC(=O)N3CCC4(CC3)OCCO4)c(C)o2)cc1OC	?	4%	-4%	-12%	7%	i
CC1(C)Cc2c(c(N3CCOCC3)nc3snc(N)c23)CO1	i	10µM*	11µM*	20µM*	-6%	20µM*
CCC1(O)C(=O)OCc2c1cc1n(c2=O)Cc2cc3cc(O)ccc3nc2-1 (centres undefined)	?	?	0.73µM*	0.65µM*	?	?
CC(=NCCc1c[nH]c2ccccc12)c1c(O)n(Cc2ccccc2)c(=O)[nH]c1=O	12µM*	?	-27%	?	15µM*	i
OC1(c2ccccc2)CCNC2CCCCC21 (centres undefined)	i	-22%	1%	2%	-2%	i
C(CCc1nn[nH]n1)CCc1nn[nH]n1	?	22%	18%	20%	1%	i
COc1cccc(CNCC(O)(c2ccc(Cl)cc2)c2ccc(Cl)cc2)c1	15µM*	?	?	?	?	?
Clc1ccc2[nH]c3c(c2c1)CCNC3	?	?	-11%	-20%	2%	?
C[C@H]1CCCC=CC2C[C@H](O)C[C@@H]2[C@H](O)C=CC(=O)O1 (some centres undefined)	0.018µM*	.	.	.	.	0.0073µM*
CC(=O)O[C@@H]1/C=C/[C@](C)(O)C[C@@H](C)C/C=C/[C@H]2[C@@H]3O[C@]3(C)[C@@H](C)[C@H]3[C@H](Cc4ccccc4)NC(=O)[C@@]312	i	1.5µM*	-21%	?	2.6µM*	i
Cc1ccc(NC(=O)CSc2nnc([C@@H](N)Cc3c[nH]c4ccccc34)o2)c(C)c1	i	1%	0%	2%	-3%	i
CCOC(=O)[C@]12Cc3cc(Cl)ccc3[C@H]1N(C)C(=O)c1ccccc12	i	.	3%	1%	.	?
O=C1CN=C(c2ccc(Br)cc2)c2oc3ccccc3c2N1	i	?	15µM*	12µM*	-1%	i
Cc1cc(OCC(=O)N2CCCN(C)CC2)ccc1Cl	i	14%	11%	8%	?	i
Clc1ccc(C(Cn2ccnc2)OCc2csc3c(Cl)cccc23)c(Cl)c1 (centres undefined)	?	62%	?	21µM*	-1%	i
CCCCn1c(=O)c(C(=O)Nc2ccccn2)c(O)c2ccccc21	i	6%	0%	5%	-43%	10µM*
COC(=O)C1=C(N)OC(C)=C(C(C)=O)C12C(=O)N(C)c1ccccc12 (centres undefined)	i	19%	6%	0%	-1%	i
CCOC(=O)c1cc(C(O)(C(=O)OC)C(F)(F)F)c(/N=C/N(C)C)o1 (centres undefined)	i	-2%	4%	-5%	-2%	i
O=C1C=C(N2CC2)c2ccccc2C1=O	i	.	23µM*	?	.	21µM*
CCOc1cc2c(cc1OCC)-n1cccc1C(c1cccc(OCC)c1O)NC2 (centres undefined)	i	18µM*	-25%	?	1%	i
CCCCn1c(NS(=O)(=O)c2ccccc2)c(C(=O)OCC)c2nc3ccccc3nc21	?	6.5µM*	?	-15%	16µM*	i
SMILES	KB-V1 MDR tox	MCF10A rereplic	HT1080NT lethal	HT1080 IDH1KD tx	SW480 rerep	KB-3-1 tox
CNC(C)C(O)c1ccc(O)cc1 (centres undefined)	.	7%	.	.	0%	.
CC(C)CC(NC(=O)CCCNC(=O)CCC(=O)OC1O[C@H]2OC3(C)CC[C@H]4[C@H](C)CCC(C1C)C24OO3)C(=O)O (some centres undefined)	?	24%	23µM*	18µM*	8.2µM*	7.3µM*
COc1ccccc1N1CCN(Cc2ccccc2Cl)CC1	21µM*	?	25%	13%	1%	i
COc1c(C)cc(C(=O)C2CCCN(Cc3cccc(O)c3)C2)cc1C (centres undefined)	i	6.5µM*	-2%	-1%	-16%	i
COP(=O)(OC)c1nc(-c2cccc3ccccc23)oc1N1CCCCC1	i	21µM*	5%	4%	?	i
O=c1[nH]c(CN2CC=C(c3ccccc3)CC2)nc2cc(C(F)(F)F)ccc12	?	15µM*	-7%	-1%	1%	i
CC(=O)O[C@H]1CCC2C3CCC4=CC(=O)CCC4=C3C=C[C@@]21C (some centres undefined)	8.2µM*	16%	0%	4%	-8%	?
C#CCCC[C@@H]1OC(=O)CNC(=O)C([C@@H](C)CC)NC(=O)[C@@H]2CCCN2C(=O)C([C@@H](C)CC)OC(=O)[C@H](Cc2ccccc2)N(C)C(=O)[C@H](C(C)C)NC(=O)C1(C)C (some centres undefined)	i	.	?	?	.	i
COc1ccccc1C1=NCc2nnc(C)n2-c2ccc(Cl)cc21	i	3%	15%	7%	-1%	i
CC(Cc1ccccc1)NC(=O)NC(C)Cc1ccccc1 (centres undefined)	i	-1%	13%	11%	-5%	i
c1ccc(N2[C@@H]3CC[C@H]2c2ccncc2C3)cc1	i	.	0%	11%	.	i
COc1ccc(-n2c(O)c(/C(C)=N/Nc3ccccc3)c(=O)[nH]c2=O)cc1	i	15%	1.6µM*	1.8µM*	-94%	i
CN(C)CCCOc1nn(Cc2ccccc2)c2ccccc12	?	-28%	?	18µM*	-4%	i
CCOc1c(P(=S)(N(C)C)N(C)C)c(C)nn1-c1ccccc1	i	5%	15%	10%	-5%[9.22 µM]	i
CC(C)(C)NC(=O)NC(=O)CN1CC=C(c2ccccc2)CC1	i	?	-3%	-2%	?	i
O=C(COc1ccc(S(=O)(=O)N2CCOCC2)cc1)N1CCN(Cc2ccc3c(c2)OCO3)CC1	16µM*	22%	-17%	-20%	-14%	i
Cc1ccc(OC(=O)N(C)C[C@@H]2OCc3cnnn3CCCC(=O)N([C@@H](C)CO)C[C@H]2C)cc1	i	.	2%	0%	.	i
